Assay outcomes deposited in PubChem by National Center for Advancing Translational Sciences (NCATS).
Pf growth 96h: P. falciparum growth inhibition at 96 hour, primary screen for plastid delayed-death inhibitors; actives 6.9% (n = 320,000); Potency, µM (doses to about 28.7 µM), inactives show at the highest dose activity change, negative = inhibition, actives largely listed as inhibitors; AID 504834; P. falciparum luciferase reporter growth, 96 h; further: on the % scale 0 is the no-effect control and ±100 the full control effect
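Two-generation exposure (96 h) targets delayed-death phenotype. Reporter parasites carrying integrated firefly luciferase, in red cells at 2% hematocrit and 0.05% parasitemia final, kept at 37 C, 5% CO2; luminescence loss indicates inhibition.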
NS1 inh: blocks influenza NS1 protein function; actives 0.4% (n = 270,000); Potency, µM (series often up to 46.1 µM), without a hit: at the top dose activity, positive = more growth; calls by dose curve; further: actives are rising curves; nearly all actives have a fitted effect of over 50% in size
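OD600 was taken as the measure of yeast growth restored by compound in an NS1-expressing S. cerevisiae strain. Cells had been washed out of glucose medium and diluted 1:100 into galactose -URA medium, pH 6.0.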
Sm TGR inh: S. mansoni TGR enzyme inhibition; Q962Y6; purified TGR, DTNB reduction, TNB absorbance 405 nm; Potency, µM (series often up to 114 µM), inactives show top-dose activity change, negative = inhibition, usual class: inhibitors; actives 3% (n = 360,000); further: on the % scale 0 is the no-effect control and ±100 the full control effect; nearly all actives have a fitted effect of over 60% in size
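Kinetic colorimetric format: TGR-catalysed, NADPH-driven DTNB reduction monitored via TNB absorbance. Enzyme dispensed at 20 nM; compound exposure 15 min at room temperature before reaction start.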
AMA1-RON2 inh: inhibitors of Plasmodium falciparum AMA1-RON2 interaction | actives 0.2% (n = 360,000) | Potency, µM (titrated, usually from 58.2 µM), inactives show at the top dose activity change, negative = inhibition, actives largely listed as inhibitors | AID 720542 | AlphaScreen AMA1-biotinylated RON2 peptide binding;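 further: 0% = vehicle wells and -100% = peptide control; nearly all actives have a fitted effect of over 45% in size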
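AMA1 (3D7) with his tag at 25 nM final met compounds first, then biotinylated RON2 peptide at 25 nM; detection used donor plus acceptor beads, 10 µg/mL apiece, read by AlphaScreen after 30 min at room temperature.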
Pf growth 48h: P. falciparum growth inhibition at 48 hours (one generation); Potency, µM (doses to about 28.7 µM), for inactives: at the highest dose activity change, negative = inhibition, actives largely listed as inhibitors; P. falciparum luciferase growth in erythrocytes, 48 h; actives 5.9% (n = 310,000); AID 504832; further: on the % scale 0 is the no-effect control and ±100 the full control effect
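Here the parasites carry a stable luciferase gene and grow inside erythrocytes in Albumax-based RPMI medium with compound for one erythrocytic cycle. Activity is scored as loss of luminescent signal.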
Numbers without * were called inactive; [ ] = dose if it differs, or a comment. A selection: hits, their analogues and other compounds. The true share with any hit is near 11%. Unless noted, the call rests on the fitted dose curve; in most records, active means well fitted curve in the direction sought with a large enough effect; inconclusive means small, poorly fitted or top-dose-only effect, or another doubt; inactive means no such curve, though single readings can be large; an effect the other way counts as inactive or inconclusive. Potency means the concentration at half of the fitted maximal effect.

Screening O=C(N/N=C/c1c(O)n(CCc2ccc(F)cc2)c(=O)[nH]c1=O)c1ccncc1 returned Pf growth 96h inconclusive, Sm TGR inh inconclusive, AMA1-RON2 inh 25.9% and Pf growth 48h 5.4%.
`CC(C)C[C@H](NC(=O)[C@@H](O)[C@H](N)Cc1ccccc1)C(=O)O` gave Pf growth 96h 0.675µM*, NS1 inh -3.1% and Pf growth 48h 0.757µM*.
For CCOC(=O)[C@H]1[C@H]2COc3cc(OC)ccc3[C@@H]2N2C(=O)N(c3cccc(Cl)c3)C(=O)[C@@]12C the results were Pf growth 96h inconclusive, NS1 inh -2.2%, Sm TGR inh -6.0%, AMA1-RON2 inh -0.5% and Pf growth 48h inconclusive.
`N#Cc1cccc(NCC(=O)Nc2cccc(S(=O)(=O)N3CCCCC3)c2)c1` gave Pf growth 96h inconclusive, Sm TGR inh -4.2%, AMA1-RON2 inh -9.7% and Pf growth 48h 13.1µM*.
For Cc1ccc(S(=O)(=O)c2c(N)n(CCC(C)C)c3nc4ccccc4nc23)cc1 the results were Pf growth 96h 13.1µM*, NS1 inh 6.8%, Sm TGR inh 0.5% and AMA1-RON2 inh 20.5%.
For O=C1C=C(c2ccccc2)C[C@H](c2cccs2)[C@H]1n1nnc([N+](=O)[O-])n1 the results were Pf growth 96h 8.28µM*, NS1 inh 11.6%, Sm TGR inh -13.0%, AMA1-RON2 inh -0.8%[2.32 µM] and Pf growth 48h 1.85µM*.
`C/C(=N\NC(=O)CCC(=O)Nc1ccc(C)c(C)c1)C1CC1` gave Pf growth 96h inconclusive, NS1 inh 11.2%, Sm TGR inh 5.8%, AMA1-RON2 inh 65.1% and Pf growth 48h -3.1%.
Screening COc1ccc(NC(=O)N2CCN(S(=O)(=O)c3ccc4c(ccn4C)c3)CC2)c(OC)c1 returned Sm TGR inh -0.8%.
For CCC(=O)N1CCc2cc(Br)cc(S(=O)(=O)N3CCN(c4cc(C)ccc4C)CC3)c21 the results were Sm TGR inh -1.6%.
Cc1c(NS(=O)(=O)c2cc(C(=O)NCc3ccco3)cc(Cl)c2Cl)c(=O)n(-c2ccccc2)n1C was read as Pf growth 96h inconclusive, Sm TGR inh inconclusive, AMA1-RON2 inh -27.0% and Pf growth 48h inconclusive.
`COc1ccc(-n2c(Cc3cccn3C)nnc2SCC(=O)Nc2ccccc2OC)cc1` gave Pf growth 96h inconclusive, NS1 inh -5.9%, Sm TGR inh -19.8%, AMA1-RON2 inh 21.0% and Pf growth 48h 13.1µM*.
Screening COc1ccc(-c2nnc(Nc3nc4c(OC)cccc4s3)o2)c(OC)c1 returned Pf growth 96h -36.7%, NS1 inh -16.7%, Sm TGR inh -3.2%, AMA1-RON2 inh 3.2% and Pf growth 48h 10.4µM*.
COc1ccc(C2NC(=O)NC(C)=C2C(=O)OCC2CCCCC2)cc1OC (centres undefined) was read as Pf growth 96h 14.0%, NS1 inh 0.5%, Sm TGR inh 11.6%, AMA1-RON2 inh -4.6% and Pf growth 48h -18.1%.
C=CCn1c(O)c(N=NC(=S)Nc2ccccc2F)c2cc(S(=O)(=O)N3CCOCC3)ccc21 was read as Pf growth 96h 34.6%, Sm TGR inh -3.2%, AMA1-RON2 inh 37.4% and Pf growth 48h 6.57µM*.
CCc1c(CN2CCN(c3cccc(C)c3C)CC2)csc1C was read as Sm TGR inh 1.6%.
CSc1ncc2c(n1)-c1ccccc1N(Cc1ccccc1)S2(=O)=O was read as Sm TGR inh 0.7%.
Cc1cccc(-c2cc3nc(-c4ccccc4)cc(=O)n3[nH]2)c1 was read as Pf growth 96h -5.0%, NS1 inh 0.2%, Sm TGR inh -0.7%, AMA1-RON2 inh 16.3% and Pf growth 48h 7.6%.
O=C(OC1CCCCC1)c1ccc2c(c1)C1C=CCC1C(C(=O)O)N2 (centres undefined) was read as Pf growth 96h inconclusive, NS1 inh 17.2%, Sm TGR inh 3.16µM* and Pf growth 48h 20.5%.
Cc1ccc(NC(=O)/C(=C\c2ccc([N+](=O)[O-])cc2)NC(=O)c2ccccc2)cc1 was read as Pf growth 96h 5.22µM*, NS1 inh -3.6%, Sm TGR inh -6.5%, AMA1-RON2 inh 5.9% and Pf growth 48h inconclusive.
C#CCOc1c(Br)cc(C2C(C(=O)OC)=C(C)NC3=C2C(=O)c2ccccc23)cc1OCC (centres undefined) was read as Sm TGR inh 28.2µM*.
Screening COc1ccc(-n2c(C)c3c(OC)cccc(=O)c3c2C)cc1 returned Pf growth 96h 10.4µM*, NS1 inh -0.8%, Sm TGR inh 4.8%, AMA1-RON2 inh 4.4% and Pf growth 48h inconclusive.
Screening C=CCN1C(=O)C(Cc2ccccc2Cl)SC1=Nc1ccc(C(=O)O)cc1 (centres undefined) returned Pf growth 96h 7.4%, NS1 inh -1.5%, Sm TGR inh 0.0%, AMA1-RON2 inh -1.5% and Pf growth 48h -9.5%.
Screening CCN(CC(=O)NC(C)C)C(=O)[C@@H](NC(=O)c1ccco1)C(C)C returned Pf growth 96h 10.6%, Sm TGR inh -17.3%, AMA1-RON2 inh -17.4% and Pf growth 48h -4.1%.
OC(CNc1nc2ccccc2s1)c1ccccc1 (centres undefined) was read as Pf growth 96h -29.1%, NS1 inh -0.6%, Sm TGR inh 0.7%, AMA1-RON2 inh 15.5% and Pf growth 48h 13.1µM*.
`Brc1ccc(OCCOc2cccc3cccnc23)cc1` gave Pf growth 96h 17.7%, NS1 inh 2.7%, Sm TGR inh 2.1%, AMA1-RON2 inh -3.6% and Pf growth 48h 1.7%.
O=C(NCC(=O)N1CCCC(C(F)(F)F)C1)c1ccc(Br)o1 (centres undefined) was read as Pf growth 96h 6.5%, Sm TGR inh 3.7%, AMA1-RON2 inh 48.8% and Pf growth 48h 4.6%.
CCOC(=O)c1c[nH]c2c(C)cc(C)cc2c1=O was read as Pf growth 96h 9.9%, NS1 inh 14.3%, Sm TGR inh 9.2%, AMA1-RON2 inh -19.4% and Pf growth 48h 5.22µM*.
Screening CCOC(=O)N1CCN(Cc2nc3cc(NC(=O)c4ccco4)ccc3n2C)CC1 returned Pf growth 96h 39.3%, NS1 inh -17.1%, Sm TGR inh 50.1µM*, AMA1-RON2 inh 7.8% and Pf growth 48h inconclusive.
Screening COc1ccc(NC(=O)/C(Cl)=C(/Cl)S(=O)Cc2ccccc2)cn1 (centres undefined) returned NS1 inh -175.4%, Sm TGR inh 0.316µM*, AMA1-RON2 inh 0.9% and Pf growth 48h 14.7µM*.
COC(=O)C1=C(C)NC(=S)NC1c1ccc(-c2cccc(Cl)c2)o1 (centres undefined) was read as Pf growth 96h inconclusive, NS1 inh -3.9%, Sm TGR inh 8.91µM*, AMA1-RON2 inh -12.5% and Pf growth 48h inconclusive.
Screening O=C(CN(Cc1ccccc1Cl)C(=O)c1csnn1)NCc1ccccc1 returned Pf growth 96h inconclusive, NS1 inh -2.8%, Sm TGR inh 1.0%, AMA1-RON2 inh -1.1% and Pf growth 48h 15.7%.
